Results as given in ChEMBL document CHEMBL3988442, “University of Dundee, Small-Polar-MMV Screening Library” (2021).
The campaign covered roughly 48,000 compounds. About 13,000 (27%) showed an effect of 50% or more. This is one part of the list.

Tested on: Wolbachia pipientis
Assay: Anti-Wolbachia Cell-Based Screen
Assay type: functional
Design: scale not given: in the data most compounds retested in dose-response had high values
Conditions: 5 µM

| Compound | Percent Effect |
| --- | --- |
| CCOCCOCc1cccc(CNc2cncc(-n3cccn3)n2)c1 | 5.599% |
| CN(C)CCOCc1nnc2n1CCN(Cc1cccs1)CC2.O=C(O)C(F)(F)F.O=C(O)C(F)(F)F | 101.6% |
| O=C(O)C(F)(F)F.O=C([C@@H]1COC[C@H]2CN(C3CCOCC3)C[C@H]21)N1CCCCO1 | -37.74% |
| COC(=O)c1ccc(C(=O)NCC2(O)CCOCC2)cc1 | 130.4% |
| Cn1c(=O)oc2ccc(NC(=O)N3CCSCC3)cc21 | -14.24% |
| CC(C)N1CCC(C(=O)N(C)CC(=O)c2ccc(O)cc2)CC1 | -30.04% |
| O=C1CC(c2cccs2)Cc2nc(O)c(C(=O)N3CCCC3)cc21 (stereo unspecified) | -9.305% |
| CC(=O)N1N=C(c2ccccc2)OC1C(=O)NCCc1ccc(C)cc1 (stereo unspecified) | 114.7% |
| COc1ccc(CC(C)(O)CNC(=O)Cc2ccc(F)cc2)cc1 (stereo unspecified) | 8.313% |
| O=C(NC1CCS(=O)(=O)c2ccccc21)c1sccc1C1CC1 (stereo unspecified) | -7.789% |
| CC(NC(=O)N1CCN(c2cccs2)CC1)c1ccc(C#N)cc1 (stereo unspecified) | -13.59% |
| Cc1ccc(NC(=O)N2CCC3(CCC(C(=O)N(C)C)O3)CC2)cc1 (stereo unspecified) | 103.6% |
| CN1CCN(C2COC3(CCN(c4ccc(C#N)cc4)CC3)C2)CC1.O=C(O)C(F)(F)F (stereo unspecified) | 99.27% |
| N#Cc1ccccc1N1CCN(CCC(=O)N2CCOCC2)CC1 | 8.66% |
| Cn1c(CCNC(=O)CC[C@@H]2CCCN3CCCC[C@H]23)n[nH]c1=O | -0.3828% |
| COC(=O)c1cc(CN2CCN(c3nc(C)cnc3C)CC2)ccc1O | -22.17% |
| COc1cc(Oc2ncccc2C(F)(F)F)ccc1CN1CCCC1 | 7.614% |
| O=C(c1cc(F)ccc1F)C1CCN(C(=O)c2cnccn2)CC1 | 120.4% |
| CN(C)S(=O)(=O)N1C[C@H]2CCC[C@@]2(COCC2CC2)C1 | -7.001% |
| Cc1cnn(CC2CCCN2Cc2nnc(-c3ccccc3)o2)c1 (stereo unspecified) | 97.7% |
| CC(C)c1ccc(OCCC(=O)NCCC(=O)N(C)C)cc1 | 5.568% |
| Cc1ccc(C(=O)N2CCC[C@@H]2Cn2nnc3c(O)nc(C)nc32)cc1 | 116% |
| CCC(NC(=O)CS(=O)(=O)C1CCCC1)c1cc(F)ccc1F (stereo unspecified) | -16.07% |
| Fc1cnc(N2CCc3nnc(COc4ccccn4)n3CC2)nc1.O=C(O)C(F)(F)F | 2.887% |

| Compound | Percent Effect |
| --- | --- |
| Cc1cccc(Cn2nc(C3CCNCC3)n(-c3ccccc3)c2=O)c1 | 2.339% |
| Cc1nc(NC(=O)c2cccnc2N2CCOCC2)sc1C | -47.07% |
| CCOc1cc(CNc2cc(-c3nc(C)no3)ccn2)ccc1OC | -0.8232% |
| Cc1cnn(CCCN2C(=O)CCc3ccccc32)c1 | 16.17% |
| C=C(C)COc1cccc(C(=O)N2CCC3(CCOCC3)CC2)c1 | 0.8095% |
| Cc1ccc(C(=O)NCCN2CCOCC2)cc1N(C)S(C)(=O)=O | -26.4% |
| O=C(NCCNS(=O)(=O)c1ccc(C(F)(F)F)cc1)c1ccoc1 | 7.368% |
| CC(C)(C)C(O)CN1CCN(Cc2nccn2CC(F)(F)F)CC1 (stereo unspecified) | -1.053% |
| O=C1c2cnc(N3CCOCC3)nc2CN1c1ccc2c(c1)OCO2 | -5.261% |
| CCCN(C(=O)COC)c1nc2c(s1)CCc1c-2cnn1C | 1.347% |
| COc1ccc(-c2noc(C3CCS(=O)(=O)C3)n2)cc1OC (stereo unspecified) | -2.853% |
| Cc1cc(C)nc(Nc2cccc(C3CCCN(CCO)C3)n2)n1 (stereo unspecified) | 75.7% |
| CCN(CC)CCN(C)c1nc(-c2ccc(Cl)cc2)nc2c1CNC2 | -44.78% |
| Cc1ccnc(C(=O)N2C[C@@H]3CN(S(C)(=O)=O)CCO[C@@H]3C2)c1.O=C(O)C(F)(F)F | -16.56% |
| CC(C)(O)CSCCNCc1ccc(Cl)c2cccnc12 | 7.695% |
| O=C1CCNc2cc3c(cc2CN1CC1CC1)OCO3 | 89.98% |
| Cc1ccsc1CN(CCN(C)C)C(=O)c1ccc(C#N)nc1 | -1.147% |
| O=C(CNC(=O)N1CCc2c([nH]c3ccc(Cl)cc23)C1)N1CCOCC1 | 10.93% |
| CS(=O)(=O)CCSc1cccc(C#N)c1 | -1.405% |
| O=C(O)C(F)(F)F.O=C(O)C(F)(F)F.c1ccc(COC[C@H]2CC[C@H]3[C@H](CCN3c3ncccn3)O2)nc1 | -2.736% |
| CC(C)NC(=O)N1CC(=O)c2sc(NC3CCCCC3)nc2C1 | 121.6% |
| Cc1cc2c(=O)n3c(nc2s1)CCN(Cc1[nH]cnc1C)CC3.Cl | 117% |
| CCc1nc(CNc2ccc(C(=O)NCc3ccco3)cc2C)no1 | -7.097% |
| COCCN1CCOCC2(CCCN(Cc3ccc(C)o3)C2)C1.O=C(O)C(F)(F)F.O=C(O)C(F)(F)F (stereo unspecified) | 4.497% |

| Compound | Percent Effect |
| --- | --- |
| CCNc1nc2c(s1)C(=O)CN(C(=O)NCCc1ccccc1)C2 | -10.47% |
| Clc1ccccc1-c1nc(CNC2CCc3ncnn3C2)cs1 (stereo unspecified) | -2.283% |
| COCCN(C)c1ccc(NCc2cscn2)nc1 | 1.249% |
| O=C1NCCCc2[nH]c(-c3nc(C4CCCCC4)no3)nc21 | 4.619% |
| CC(C)(C)OC(=O)NC(C)(C(N)=O)c1cccc(Cl)c1 (stereo unspecified) | 178.1% |
| CN1CCN(Cc2cnc3n2CCN(C(=O)c2ccccn2)C3)CC1 | -0.6061% |
| CC(C)(C)OC(=O)CNC(=O)CCc1nnc(-c2ccsc2)o1 | -11.15% |
| c1cn(Cc2nnc(C3CCN(c4nccs4)CC3)n2C2CC2)cn1 | 0.8881% |
| CC(C)N1CCN(C)CC1c1nnc2ccc(C(=O)N3CCCC3)cn12 (stereo unspecified) | -1.369% |
| Cc1nn(C)c(C)c1OCC(=O)NCc1cccc(C(=O)O)c1 | 4.585% |
| CNC(=O)CN1CCC(NC(=O)CC(C)CCc2ccccc2)CC1 (stereo unspecified) | 1.042% |
| COc1ccc(S(=O)(=O)N2CCN(C)c3ncccc3C2)cc1.O=C(O)C(F)(F)F | 100.8% |
| CN(C)S(=O)(=O)c1ccc(F)c(NC(=O)COCC2CC2)c1 | -1.216% |
| Cc1cn[nH]c1C1CCCCN1C(=O)CCN1CCCCCC1 (stereo unspecified) | -3.23% |
| CC(=O)Nc1ccc(S(=O)(=O)N2CCOC(Cn3ccnc3)C2)cc1 (stereo unspecified) | 127.1% |
| Cc1noc2nc(C3CCCN(Cc4cccnc4)C3)cc(C(F)F)c12 (stereo unspecified) | 110% |
| COc1ccccc1C(=O)Nc1c(F)c(C(=O)N2CCCC2)nn1C | 113.5% |
| Cc1nn(C)c2nc(N3CCCCC3c3ccc(F)cc3)sc12 (stereo unspecified) | 106.8% |
| CC(C)c1cc(NC(CO)CO)n2nccc2n1 | 17.2% |
| CCc1nccn1C1CCCN(C(=O)c2ccc(OC)c(OC)c2)C1 (stereo unspecified) | 97.86% |
| CCn1ncc2c1CCCC2NCc1ccc(C)s1 (stereo unspecified) | -6.275% |
| COc1cc(C(C)=O)ccc1OCC(=O)c1cccn1C | 70.23% |
| COc1ccc2[nH]cc(-c3ccnc(N4CCC(C)CC4)n3)c2c1 | 108.4% |
| CC(C)n1nc(Cn2cccn2)c2c1CN(CC1CCOC1)C2.O=C(O)C(F)(F)F (stereo unspecified) | -1.747% |

| Compound | Percent Effect |
| --- | --- |
| CC(C1CC1)N(C(=O)NCCCn1nc2ccccn2c1=O)C1CC1 (stereo unspecified) | -19.29% |
| O=C(Cc1ccn[nH]1)Nc1cncc(Br)c1O | -6.696% |
| Cc1nnc2ccc(N3CCN(CCc4ccccn4)CC3)nn12 | 75.62% |
| Cc1n[nH]c(C)c1C1CCCN1C(=O)c1cc(Br)c[nH]1 (stereo unspecified) | 3.439% |
| CCCS(=O)(=O)NC(=O)c1ccc(CC)o1 | -1.389% |
| CCC(CCO)NS(=O)(=O)c1ccc(Br)cn1 (stereo unspecified) | -13.92% |
| Cc1nsc(NC2CCN(c3ccccc3OC(F)F)C2=O)n1 (stereo unspecified) | -11.3% |
| O=C(c1cc2c(s1)CCC2)N1CCCC(c2cnccn2)C1 (stereo unspecified) | 144.9% |
| CC(Cn1cccn1)NC(=O)N1CCC(NS(C)(=O)=O)CC1 (stereo unspecified) | 10.97% |
| CC(NC1CCN(CCS(C)(=O)=O)CC1)c1ccc(Cl)cc1 (stereo unspecified) | -9.034% |
| COc1ccc2c3c1CN(C(C)=O)CC3=CC(C)(C)CO2 | 80.53% |
| O=C(NCCC1CN(Cc2c[nH]cn2)CCO1)c1ccccc1O (stereo unspecified) | -1.985% |
| COCCC(=O)N(Cc1cccnc1)CC1CCN(C2CCCC2)CC1 | -4.098% |
| COCCC(=O)N1CCC2(CCN(Cc3cccc(F)c3)CC2)C1.O=C(O)C(F)(F)F | -14.27% |
| CN1[C@H](CN2CCCC2)C[C@@H]2CN(C(=O)c3ccsc3)CC[C@@H]21 | 81.43% |
| COCc1nc2cc(NCc3ccc(C)o3)ccc2o1 | -0.6949% |
| COCC1CC2(CCN(C(=O)c3oc4ccccc4c3C)CC2)CO1 (stereo unspecified) | -1.277% |
| COc1ccc(CN(Cc2cncn2C)CC2CCCO2)cc1OC.O=C(O)CC(O)(CC(=O)O)C(=O)O (stereo unspecified) | -10.71% |
| CCc1nc(CN2CCCC(NCc3cc(C)no3)C2)no1 (stereo unspecified) | 2.816% |
| CN(C)CCNC(=O)CNC(=O)N1CCc2c([nH]c3ccc(Cl)cc23)C1 | 31.1% |
| CN1CC(=O)N(c2ccccc2)CC12CCN(Cc1nccs1)C2.O=C(O)C(F)(F)F.O=C(O)C(F)(F)F (stereo unspecified) | -23.26% |
| COCC1c2c(cnn2CC2CC2)CCN1Cc1cc(C)on1.O=C(O)C(F)(F)F.O=C(O)C(F)(F)F (stereo unspecified) | 63.1% |
| COCC1CN(C(=O)Cc2cccc(F)c2)Cc2ccnn2C1.O=C(O)C(F)(F)F (stereo unspecified) | 13.65% |
| CCN1CCn2c(C)cnc2C12CCN(C(=O)NC)CC2.O=C(O)C(F)(F)F | 106.5% |
